# YopH PTP inh – YopH tyrosine phosphatase inhibitors, primary screen, biochemical, fluorescence Ex485/Em525; YopH tyrosine phosphatase [Yersinia enterocolitica]; inhibition, % (concentration not given with the values); 0.16% of 140,000 active; AID 898, 2007; in the data active means inhibition above about 50%
# RmlC RmlD mix – RmlC and RmlD coupled enzyme inhibitors, primary screen, biochemical, 384-well, compound mixtures, retest | RmlC/RmlD coupled enzyme inhibition, 384-well mixture HTS | inhibition, % at 5.5 µM | AID 1532, 2009 | 0.39% of 110,000 active; in the data active means inhibition above about 30%, passing the limit was not always enough
# RmlCD fluor art – counter-screen for RmlC/RmlD inhibitors: fluorescence artifact, dose response, artefact control, biochemical; shares compounds with RmlC RmlD mix; RmlC/RmlD assay fluorescence artifact counter-screen; calls only; 96% of 360 active; call rule not given here;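 further: compound alone with no enzyme and no substrates present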
# Starred values were filed as active, the others as inactive; i = inactive; nt = no result shown; + = active, no number. This is a sample that favours compounds with a hit; in the whole collection about 0.41% have one here.
SMILES,YopH PTP inh,RmlC RmlD mix,RmlCD fluor art
Cc1ccc2c(c1)CCCN2N=O,-21.2,nt,nt
CC(=O)c1cc2cc(O)ccc2o1,-31.2,135.9*,+
CCCc1cc(NCC2CCCO2)n2c(nc3ccccc32)c1C#N (stereo unspecified),-10.1,101.9*,+
CCOC(=O)C(Cc1ccccc1)C(=O)Nc1cccc2ccccc12 (stereo unspecified),-17.5,nt,nt
C/C(=N/NC(=O)c1ccoc1C)c1ccc(NC(=O)c2ccncc2)cc1,-17.9,nt,nt
Nc1c(NCCC2=CCCCC2)c(=O)[nH]c(=O)n1Cc1ccccc1,-12.6,nt,nt
O=C(CN1CCCC1)N1CCCc2c1c(=O)oc1ccc(OCc3ccccc3)cc21,-37.4,-1.3,nt
COc1ccc(OCCn2nnc(-c3ccc(Cl)cc3)n2)cc1,-14.1,nt,nt
CC/C(=N\NC(=O)c1cc(C)nc2ccccc12)c1ccc(C)s1,-30.1,nt,nt
Cc1cc(C)c2c(n1)nn1c(N3CCN(c4ccccc4)CC3)cc(C)nc21,-25.5,-27.5,nt
C=CCNC(=O)NC(=O)COC(=O)/C(C#N)=C/c1cc(C)n(CCC(C)C)c1C,-30.7,30.0*,+
CCO[C@@H]1OC(C(=O)N2CCN(Cc3ccccc3)CC2)=C[C@H](c2csc3ccccc23)[C@H]1CCCO,nt,2.7,nt
CC(C)(C)c1cc(C(=O)Nc2ccccc2)ccn1,-39.0,-20.8,nt
O=C(CN1CCCC1)Nc1ccc(-c2nc3cc(NC(=O)CN4CCCC4)ccc3o2)cc1,-7.0,46.1*,+
COC(=O)Cc1c(C)c2c(OCc3nn[nH]n3)cc(C)cc2oc1=O,-61.1,37.7*,+
O=c1oc2c(CN3CCOCC3)c(O)ccc2c2c1CCC2,-28.6,99.6*,+
COCCNc1cc(C)nc2c(-c3ccccc3OC)c(C)nn12,-23.1,-1.1,nt
Cc1ccc(NC2=C/C(=N/S(=O)(=O)c3cccs3)c3ccccc3C2=O)cc1,29.9,nt,nt
Cc1cc(=O)oc2cc(NS(=O)(=O)c3ccccc3)ccc12,nt,nt,+
Cc1ccc(O)c(C(=O)c2cnc3c(c2)c(C)nn3-c2ccccc2)c1,-24.6,nt,nt
O=C(c1cccn2c(=O)c3ccccc3nc12)N1CCN(Cc2ccc3c(c2)OCO3)CC1,-37.2,3.3,nt
C1CCc2nc3c(nc2C1)CCCC3,nt,-14.6,nt
COC(=O)C1=CNC=C(C(=O)OC)C1c1cccc(OC)c1,-26.9,50.5*,+
COc1ccc2c(c1)[nH]c1c(=O)n(CCCN3CCOCC3)cnc12,3.8,-11.8,nt
CC(=O)Nc1nonc1NC(C)=O,-5.5,-8.9,nt
SMILES,YopH PTP inh,RmlC RmlD mix,RmlCD fluor art
Cc1c(Cc2ccccc2)c(=O)oc2c(CN(C)C)c(O)c(Cl)cc12,-17.5,144.7*,+
CCN(CC)CC(=O)Nc1ccc(-c2nc3cc(NC(=O)CN(CC)CC)ccc3o2)cc1,-17.1,-27.4,nt
COc1cc(C2NC(=O)NC(C)=C2C(=O)OCc2ccccc2)ccc1O (stereo unspecified),nt,17.4,nt
O=C(O)CCN1Cc2ccccc2C1=O,-0.6,13.6,nt
O=C(Nc1nc(NC(=O)c2ccco2)n(-c2ccccc2)n1)c1ccccc1,-28.5,138.3*,+
Cc1ccc(-n2c(SCC(=O)NCc3ccco3)nc3c(sc4ccccc43)c2=O)cc1,-10.0,nt,nt
CCN(CC)CCNC(=O)Cc1c(C(=O)O)n(C)c2ccccc12,-12.0,5.1,nt
O=S(=O)(NC1CCCCC1Oc1ccccc1)c1ccccc1 (stereo unspecified),-26.6,nt,nt
COc1ccc(-c2csc(NC(=O)c3ccc(OCC(=O)N4CCOCC4)c(OC)c3)n2)cc1OC,-20.5,nt,nt
Cc1ccc(C)c(SCC(=O)Nc2cc(C)nn2-c2ccc(F)cc2)c1,-4.9,nt,nt
CCCc1cc(N2CCN(C(=O)c3ccco3)CC2)n2c(nc3ccccc32)c1C#N,4.0,39.1*,+
COc1ccc(-c2cc(=NCCC(=O)O)c3cc(C)ccc3o2)cc1,nt,nt,+
Cc1onc(-c2c(Cl)cccc2Cl)c1C(=O)NCc1ccccn1,-19.7,4.1,nt
CCN1C(=C2C(=O)c3ccccc3C2=O)C=Cc2ccccc21,-3.2,15.4,nt
COC(C[C@@H](O)[C@@H](C)[C@@H](O)COCc1ccccc1)OC,nt,-6.2,nt
CCCc1cc(-n2cnc3ccccc32)n2c(nc3ccccc32)c1C#N,-19.1,11.6,nt
Cc1cc(=O)oc2c(CN(CC(C)C)CC(C)C)c(O)ccc12,-31.0,104.9*,+
COC(=O)Cc1c(C)c2ccc(O)c(CN3CCCC(C)C3)c2oc1=O (stereo unspecified),-13.1,95.8*,+
C=CCN(C(=O)COc1ccccc1)c1nnc(-c2ccncc2)s1,-7.4,154.0*,+
O=C(CN(CC1CCCO1)C(=O)CNS(=O)(=O)c1ccc(Cl)cc1)NCC1CCCO1 (stereo unspecified),-0.8,-10.6,nt

# Assay outcomes: PubChem, several laboratories
